MazEF act: increases E. coli MazEF RNase cleavage of RNA. actives 0.32% (n = 350,000). FAM/BHQ RNA-DNA oligo cleavage fluorescence, 5 h. P0AE70. activation, % at 20 µM; in the data active = activation above about 50%
Bead autofluor: counter-screen for toxin protease inhibitors: compound fluorescence. compound autofluorescence counterscreen, microsphere flow cytometry; hits give high values. fluorescence intensity (concentration not given with the values). actives 3.1% (n = 360,000). AID 624483; in the data active = fluorescence intensity above about 16000; inconclusive = no clear call, values can overlap the other calls
BoNT F protease: blocks Botulinum neurotoxin F light chain protease; actives 0.22% (n = 360,000); Multiplex microsphere protease cleavage assay, flow cytometry; AID 588497; inhibition, % at 10 µM; in the data active = inhibition above about 35%, passing the limit was not always enough; inconclusive = no clear call, values can overlap the other calls; note: plate controls were buffer without enzyme for full effect and enzyme alone for no effect
BoNT-A LC inh2: BoNT A light chain protease inhibition; multiplex microsphere protease substrate cleavage, flow cytometry; inhibition, % at 10 µM; actives 0.17% (n = 360,000); AID 588499; note: plate controls were buffer without enzyme for full effect and enzyme alone for no effect
Anthrax LF inh2: inhibitors of Bacillus anthracis lethal factor protease; P15917; actives 0.12% (n = 360,000); inhibition, % at 10 µM; AID 588501; multiplex microsphere protease cleavage assay, LF; note: plate controls were buffer without enzyme for full effect and enzyme alone for no effect
Target sequence (P15917 whole entry, looked up): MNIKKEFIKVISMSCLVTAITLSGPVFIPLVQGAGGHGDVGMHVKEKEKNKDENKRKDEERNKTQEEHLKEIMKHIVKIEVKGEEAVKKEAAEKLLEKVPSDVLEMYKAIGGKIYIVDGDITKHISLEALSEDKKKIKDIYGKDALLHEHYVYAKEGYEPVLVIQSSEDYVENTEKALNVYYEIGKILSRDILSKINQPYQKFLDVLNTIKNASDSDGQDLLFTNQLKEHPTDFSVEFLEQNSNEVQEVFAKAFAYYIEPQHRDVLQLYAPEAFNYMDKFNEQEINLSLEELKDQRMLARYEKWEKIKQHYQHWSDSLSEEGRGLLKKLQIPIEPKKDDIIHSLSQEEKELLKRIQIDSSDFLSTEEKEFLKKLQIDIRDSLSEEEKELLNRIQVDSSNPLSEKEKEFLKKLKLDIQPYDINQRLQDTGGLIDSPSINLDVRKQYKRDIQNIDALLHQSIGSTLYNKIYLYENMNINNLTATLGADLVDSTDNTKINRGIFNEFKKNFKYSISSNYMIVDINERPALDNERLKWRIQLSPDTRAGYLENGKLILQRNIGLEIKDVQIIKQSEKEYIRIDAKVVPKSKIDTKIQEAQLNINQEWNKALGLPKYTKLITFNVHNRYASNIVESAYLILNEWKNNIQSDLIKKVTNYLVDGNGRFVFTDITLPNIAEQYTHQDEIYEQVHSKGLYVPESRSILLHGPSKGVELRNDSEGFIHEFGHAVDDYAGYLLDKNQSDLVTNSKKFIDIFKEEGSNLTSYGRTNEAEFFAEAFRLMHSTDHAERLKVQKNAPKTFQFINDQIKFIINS
* marks the source's active call; other numbers are inactive results; ? = inconclusive; . = no result given. Sampled rows, rich in hits. Any-hit rate of the full collection: about 3.6%. Cut-off read from the data, not from the text of the source, unless noted: active = inhibition above about 30%; inconclusive = no clear call, values can overlap the other calls; inactive = below that.

SMILES | MazEF act | Bead autofluor | BoNT F protease | BoNT-A LC inh2 | Anthrax LF inh2
S=c1[nH]nc(C2CC2c2ccc(Cl)cc2)n1-c1ccc(Cl)cc1 (stereo not given) | -3 | 1983 | 3 | 0 | 0
COc1ccc2ccccc2c1C1CC(=O)N2CN(Cc3ccco3)CSC2=C1C#N (stereo not given) | 3 | 5462 | -2 | 1 | -7
O=C(C1CC(=O)N(C2CCCC2)C1)N1CCN(c2ccccc2)CC1 (stereo not given) | 4 | 5021 | 5 | 3 | 0
COC(=O)Nc1sc2c(c1C(=O)NCc1ccco1)CCCC2 | 0 | 17349* | 4 | 5 | -15
C#C[C@]1(OC(C)=O)CCC2C3CCC4=CC(=O)CC[C@@H]4C3CC[C@@]21C (stereo not given in full) | -1 | 5747 | -10 | 0 | 6
CC(=O)c1cc2c(cc1NS(=O)(=O)c1cccc(C(=O)O)c1)OCO2 | -6 | 2912 | 1 | 2 | 9
Clc1ccc(-c2noc(COc3ccccc3)n2)cc1 | -18 | 22341* | 1 | 2 | -3
CCOC(=O)Cc1csc(NC(=O)CSc2nnc(-c3ccc(OC)cc3)n2C)n1 | 1 | 20591* | -4 | ? | 0
Cc1ccc(-c2nnc(CSc3nnc(C)s3)o2)cc1 | 6 | 22331* | 2 | 1 | -2
Cc1ccc(C(=O)N2CCN(c3ccc(NC(=S)NC(=O)Cc4ccccc4)cc3)CC2)cc1 | -4 | 22933* | -4 | 1 | -3
CCOC(=O)C1CCN(Cc2cnc(Oc3ccc(OC)cc3)s2)CC1 | 5 | 24024* | -5 | -4 | -2
COc1ccc(C(=O)c2cn[nH]c2-c2cc(Cl)ccc2O)cc1 | 9 | 16806* | 2 | -1 | 0
O=C(NC1CCCCC1)N1CCCC(c2nc3ccccc3[nH]2)C1 (stereo not given) | -7 | 15663 | 18 | 14 | -17
O=c1nc(/C=C/c2cc([N+](=O)[O-])ccc2Cl)cc(C(F)(F)F)[nH]1 | 0 | 22027* | 3 | 3 | 0
CCOC(=O)c1cc(C(=O)NCc2ccc(Cl)cc2Cl)nn1C | -4 | 2345 | -2 | 0 | -2
Cc1ccc2cc3c(N)c(C(=O)Nc4c(C)[nH]c(=O)[nH]c4=O)sc3nc2c1 | 205* | 6869 | 2 | 9 | 9
CCCCn1nnc(NC(=O)COc2ccc(Cl)c(C)c2)n1 | -3 | 17759* | -6 | -6 | -6
O=C(NC1CC1)c1nc2c(nnn2Cc2ccccc2Cl)c(=O)[nH]1 | -6 | 7900 | 2 | -1 | 8
O=[N+]([O-])c1ccc(N=Nc2c(O)[nH]c3ccc(F)cc23)cc1 | -24 | 4400 | 23 | 0 | 4
O=C(OCC#CCSc1nc2ccccc2o1)c1ccco1 | -7 | 22148* | 2 | ? | -10
COc1ccc(CN2CCC(C(=O)N3CCN(c4ccccc4F)CC3)CC2)cc1OC | -1 | 9424 | -3 | 0 | 5
COc1cc(/C=C/C(=O)O)cc(S(=O)(=O)Nc2ccccc2C(=O)NCc2ccco2)c1OC | 3 | 3022 | 8 | 0 | -2
C[C@@]12C(=O)Nc3cc(F)c(F)cc3C(=O)N1[C@H]1c3cc(Cl)ccc3OC[C@@H]1[C@@H]2c1ccccc1 | -2 | 2991 | -2 | 0 | 7
COc1ccc(NC(=O)c2cc3n(n2)C(C(F)(F)F)CC(c2ccc(OC)cc2)N3)cc1 (stereo not given) | 8 | 7737 | 3 | 0 | -2
Cc1ccc(NC(=O)CCNS(=O)(=O)c2ccccc2F)cc1S(=O)(=O)N1CCOCC1 | -5 | 5542 | 8 | 3 | 3
SMILES | MazEF act | Bead autofluor | BoNT F protease | BoNT-A LC inh2 | Anthrax LF inh2
CCOCCn1c(N2CCCC2)nc2c1c(=O)n(C)c(=O)n2C | 5 | 4078 | ? | -7 | -4
CCc1ccccc1NC1Nc2cc(C)nn2S1 (stereo not given) | 12 | 3877 | -5 | -1 | -2
COc1ccc(Cn2nnnc2C(c2cc3cccc(C)c3[nH]c2=O)N2CCN(C)CC2)cc1 (stereo not given) | 6 | 3345 | -6 | -1 | -8
COc1ccc(CNc2oc(-c3cccc4ccccc34)nc2C#N)cc1 | 1 | 19935* | -3 | -1 | -4
COc1ccccc1OCc1nnc(SCCN2CCOCC2)o1 | 4 | 22558* | -4 | ? | -2
Cc1cc(C)nc(SCC(=O)Nc2ccc(S(=O)(=O)NCCO)cc2)n1 | 4 | 23188* | -1 | 1 | 0
COc1ccccc1NC(=O)NC(=O)c1ccccc1 | 0 | 3738 | ? | 5 | 0
CN(C)c1ccc(N=Cc2nc(-c3ccccc3)oc2OC(=O)c2ccccc2)cc1 | 354* | 2521 | -1 | 2 | -1
O=C(CCCCCn1c(=S)[nH]c2ccccc2c1=O)NCc1ccc2c(c1)OCO2 | 2 | 23096* | -4 | -3 | -2
CCc1ccc(CN(C(=O)c2cc3ccccc3oc2=O)C2CCS(=O)(=O)C2)cc1 (stereo not given) | 9 | 8689 | -3 | 2 | 0
O=C(CSc1nc2ccccc2c(=O)n1-c1ccccc1)c1c[nH]c2ccccc12 | -33 | 2530 | 1 | 0 | -1
COc1ccc(C(=O)Nc2ccnn2C2CCN(Cc3ccccn3)CC2)cc1 | 7 | 5321 | -6 | 0 | 0
CC(C)c1ccc(NC(=O)NC2(C(=O)NCc3cccnc3)CCCCC2)cc1 | -4 | 4706 | -10 | 0 | -5
Cc1ccc(C(=O)CSc2n[nH]c(C)n2)cc1 | 4 | 9972 | -2 | 0 | -4
Cc1ccc(/C=C2/NC(=O)N(Cc3ccccc3F)C2=O)s1 | 86* | 2658 | 2 | 10 | 2
Cc1c(C(=O)NC(C)CN2CCCCC2)oc2ccccc12 (stereo not given) | 6 | 17372* | -4 | 1 | 5
O=C(O)c1ccccc1C(=O)N1CCN(c2cccc(Cl)c2)CC1 | 8 | 3671 | -32 | -3 | -5
OC(COCc1ccccc1)Cn1cnc2ccccc21 (stereo not given) | 0 | 16259* | -1 | ? | 0
CCOc1ccc2[nH]c3c(N4CCN(c5ccccn5)CC4)ncnc3c2c1 | 4 | 18129* | -12 | -10 | -7
CC1(CCC(=O)N2CCCC(N3CCN(c4cccc(C(F)(F)F)c4)CC3)C2)CC1 (stereo not given) | -6 | 5604 | 2 | 0 | -2
CCOc1cc(C(c2c(C)[nH][nH]c2=O)c2c(C)[nH][nH]c2=O)ccc1OCc1ccc([N+](=O)[O-])cc1 | -1 | 22205* | -6 | 0 | 0
N#C/C(=C\c1ccc(N2CCOCC2)o1)c1nc2ccccc2[nH]1 | -143 | 11443 | 102* | -17 | -4
COc1ccc(C(=O)c2ccccc2C(=O)c2ccccc2)cc1 | 5 | 3683 | -7 | 0 | -6
Cc1ccc(C)c(NC(=O)CSc2nnc(CCCCCNC(=O)OC(C)(C)C)o2)c1 | -3 | 26977* | -15 | -8 | -2
CCC(C(=O)Nc1cnccn1)c1ccccc1 (stereo not given) | -2 | 24267* | -5 | -2 | 0
SMILES | MazEF act | Bead autofluor | BoNT F protease | BoNT-A LC inh2 | Anthrax LF inh2
CC1CCCN(S(=O)(=O)c2ccc(S(=O)(=O)N3CCCN(Cc4ccccc4)C3)cc2)C1 (stereo not given) | -11 | 10633 | 5 | 1 | -5
Cc1ccc(S(=O)(=O)Nc2ccc3nc(N)sc3c2)cc1 | 1 | 19122* | 5 | ? | -3
Cc1ccc(SCC(=O)NCCN2C(=O)CSC2=O)cc1C | 3 | 23097* | 1 | 0 | -1
CCOc1ccc(CC(=O)N/N=C/c2sccc2C)cc1 | 3 | 5386 | -1 | 2 | -2
COc1cccc(NC(=O)COC(=O)c2cc(=O)c3ccccc3o2)c1 | -12 | ? | 3 | 3 | 4
CCOC(=O)c1ccc(-c2ccc(/C=N/NC(=O)Cc3nnc(N)s3)o2)cc1 | 4 | 4203 | -2 | 0 | -4

From PubChem
